High-throughput results deposited in PubChem BioAssay by National Center for Advancing Translational Sciences (NCATS).
ERG-DNA inh: blocks human ERG Ets domain binding to DNA. fluorescence polarization, His-ERG Ets domain / labelled DNA. Potency, µM (titrated, usually from 76.9 µM), for inactives: top-dose FP activity, negative = inhibition, most hits filed as inhibitors. actives 0.028% (n = 370,000). AID 624246; active = well fitted inhibition curve with a large enough effect in the polarisation, with a control signal flat; inconclusive = small, poorly fitted or top-dose-only effect, or effect the other way, or a change in a side signal; inactive = no such curve, though single readings can be large or run the other way; the % refers to the polarisation;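 note: polarization taken with two DNA probes labelled with fluorescein and Texas red; potency is the fitted concentration of half-maximal effect; % of control where 0% means no effect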
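His-tagged ERG Ets domain (1 uM in the protein solution; 300mM KCl, 50mM Tris-HCl, 1mM EDTA, 1mM DTT, pH 7.5) received compound, then a probe mix of 5 nM fluorescein-DNA and 100nM Texas-615-DNA. Fluorescence polarization was read for both dyes.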
D3 antag: antagonists of human D3 dopamine receptor | D3R cells, DiscoveRx beta-arrestin luminescence, antagonist mode; stronger effect = lower value | max response, negative = inhibition, % | P35462 | actives 2.5% (n = 360,000); in the data active = max response below about -50%; inconclusive = no clear call, values can overlap the other calls; note: % is set by controls: 0 for no effect and ±100 for the full control effect
Target sequence (P35462 whole entry, looked up): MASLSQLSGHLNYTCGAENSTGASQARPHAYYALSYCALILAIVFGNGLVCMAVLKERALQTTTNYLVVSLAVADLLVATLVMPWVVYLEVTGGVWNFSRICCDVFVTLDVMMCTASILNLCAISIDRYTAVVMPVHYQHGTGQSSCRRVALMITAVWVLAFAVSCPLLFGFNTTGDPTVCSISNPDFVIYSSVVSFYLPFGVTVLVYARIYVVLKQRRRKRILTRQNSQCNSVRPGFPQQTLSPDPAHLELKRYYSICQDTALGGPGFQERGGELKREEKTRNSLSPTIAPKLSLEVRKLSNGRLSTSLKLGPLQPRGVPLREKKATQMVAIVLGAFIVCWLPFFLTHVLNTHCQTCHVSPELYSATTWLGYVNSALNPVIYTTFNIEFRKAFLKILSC
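Cells expressing the human receptor were seeded at 1500 cells/well, incubated overnight at 37 degrees C in 5% CO2, then exposed to library compounds with dopamine controls for 90 minutes at 37 degrees C before luminescent detection.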
D1 PAM: human D1 dopamine receptor positive modulation; P21728; HEK293 TREx D1 cells, calcium flux, dopamine EC20 potentiation; potentiation, % at 10 µM; actives 0.036% (n = 360,000); AID 504651; in the data active = potentiation above about 30%; note: 0% is about no effect
D3 ag: activates the human D3 dopamine receptor | D3R DiscoveRx beta-arrestin cells, luminescence, 90 min | AID 652048 | max activation, % | actives 0.58% (n = 410,000) | P35462; in the data active = max activation above about 30%; note: 0% is about no effect
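Agonist-mode cell screen: cells plated at 1500/well and incubated overnight at 37 °C, then exposed to library compounds for 90 min at 37 °C. Detection reagent was added for 30–60 min at room temperature, and luminescence was read.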
D1 antagonist: blocks dopamine activation of the human D1 receptor. P21728. HEK293 TREx D1 cells, calcium flux, dopamine EC80; stronger effect = lower value. activity change, negative = inhibition, % at 10 µM. actives 3.2% (n = 360,000); in the data active = activity change below about -30%; note: % is set by controls: 0 for no effect and ±100 for the full control effect
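Kinetic fluorescence of a calcium dye serves as the read-out. D1-expressing Hek293 Trex cells, induced overnight at 30 C, are exposed to compound for 180 s before an EC80 dopamine addition, then read 180 s further.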
D1 agonist: human D1 receptor agonism; P21728; HEK293 T-REx D1 cells, calcium flux, agonist mode; activation, % at 2 µM; actives 1% (n = 360,000); AID 504660; in the data active = activation above about 30%; note: 0% is about no effect
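Agonism was scored from calcium flux recorded over 180 s (1 read/s) after pintool compound addition, following a 10-cycle baseline. Cells were inducible force-coupled HEK293 TREx D1, plated overnight at 30 C and loaded with no-wash calcium dye.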
Starred values were filed as active, the others as inactive; u = inconclusive; x = no result given. A selection: hits, their analogues and other compounds. The true share with any hit is near 6.1%.

SMILES	ERG-DNA inh	D3 antag	D1 PAM	D3 ag	D1 antagonist	D1 agonist
CCOc1cccc(CNCCNC(=O)c2nonc2N)c1	-4.1%	-50.4*	-3.6	-10.8	4.2	2.7
COc1cc(C(CCN2CCCC(C)C2)c2c(OC)cc(OC)c3c(-c4ccccc4)cc(=O)oc23)cc(OC)c1OC (stereo unspecified)	0.7%	-51.2*	-3.1	-29.6	6.7	16.9
COC(=O)CCCC(=O)N1CCCC(CCC(=O)NCc2ccc(F)c(F)c2)C1 (stereo unspecified)	-3.5%	1.9	-5.8	-16.5	-43.9*	8.5
O=C(Cn1c(C(=O)N2CCN(C3CCCC3)CC2)cc2sccc21)c1ccccc1	-2.8%	-77.7*	-0.3	-36.9	2.3	1.0
O=C(Cc1ccc(S(=O)(=O)N2CCCCC2)s1)Nc1cccc2ccccc12	3.7%	-22.1	6.1	-11.4	27.8	6.3
Cc1c(NS(=O)(=O)c2ccc3c(c2)CCN3C(=O)C2CC2)c(=O)n(-c2ccccc2)n1C	-7.7%	14.3	-2.1	2.6	-35.0*	-0.3
N#CC(C(=O)OCc1ccccc1)c1nc2ccccc2nc1N1CCOCC1 (stereo unspecified)	-28.5%	-25.0	4.3	-3.6	7.7	33.5*
CCOc1ccccc1NC(=O)COC(=O)Cc1ccc(-c2ccccc2)cc1	1.9%	45.8	-5.2	0.7	-36.6*	39.1*
COc1ccc(NS(=O)(=O)c2cccc(C(=O)NCC(c3ccco3)N3CCCCC3)c2)cc1 (stereo unspecified)	-4.9%	-26.4	12.3	-15.6	-1.3	7.3
O=C(NC(=S)Nc1ccccn1)c1ccccc1	9.1%	6.6	-0.3	-0.1	11.0	0.0
CCCCNC(=O)CSc1nnc(-c2ccc(S(=O)(=O)N3CCCC3)cc2)n1C	x	-17.7	-7.3	0.9	-68.5*	-1.6
O=C(Cn1c(=O)sc2ccccc21)Nc1ccc(S(=O)(=O)N2CCCCC2)cc1	7.1%	-17.6	7.5	-6.4	24.5	2.2
CC(=O)Oc1ccc2c(c1)O/C(=C\c1ccncc1)C2=O	11.2%	-21.8	0.0	-4.6	-2.1	65.2*
COc1ccc(C(CNC(=O)c2ccc(S(=O)(=O)N(C)C)cc2)N2CCCC2)cc1 (stereo unspecified)	9.9%	-7.7	5.8	-12.4	4.5	4.1
COc1ccc(C(CNC(=O)C(C)Oc2ccc(Br)cc2)N2CCCC2)cc1 (stereo unspecified)	8.5%	-81.2*	3.9	-23.3	6.0	4.4
S=C(Nc1ccccc1)N1CCN(C/C=C/c2ccccc2)CC1	36.7%	0.0	-4.8	-19.6	-7.6	9.1
CC(C)(C)[C@@H]1C=C(C(N)=O)O[C@H](OCc2ccc(CO)cc2)C1	3.0%	37.6	-0.6	0.7	12.9	3.8
Cc1cccc(C)c1OCC(O)CN1CCN(c2ccccn2)CC1 (stereo unspecified)	-7.3%	11.2	-11.2	59.2*	-18.5	4.2
Cc1ccccc1OCC(=O)Nc1ccc(S(=O)(=O)N(Cc2ccccc2)c2ccccc2)cc1	-8.0%	x	0.9	-10.4	-50.5*	4.5
Cc1ccnc(NC(=O)CCC(=O)N(CC(=O)NCc2ccccc2)Cc2ccc(F)cc2)c1	3.3%	0.8	-6.2	1.6	12.8	2.5
N#CCCN(Cc1cccnc1)S(=O)(=O)c1ccc(S(=O)(=O)NC2CCCCC2)cc1	-15.1%	17.0	3.1	3.6	4.4	0.7
CCOc1ccc(Nc2nc(N)nc(CN(C)C3CCCCC3)n2)cc1	43.1%	11.5	1.1	-1.8	-1.0	0.3
COc1ccc(NC(=O)CN2CCN(Cc3ccc4c(c3)OCO4)CC2)cc1OC	1.3%	-73.1*	-2.5	-10.1	-10.5	1.6
NC(=O)[C@@H]1CC2(CC(c3cccc(NC(=O)COc4ccc(Cl)cc4)c3)=NO2)CN1C(=O)c1ccccc1 (stereo partly specified)	-25.5%	1.7	-2.0	2.2	-20.4	6.4
COc1ccc(N2CCN(c3nc4cc(C)ccc4cc3C=O)CC2)cc1	-2.4%	-1.7	-0.6	31.4*	-1.5	0.3
N[C@@H](CO)c1nnc([C@H](CCC(=O)O)NC(=O)C2CCNCC2)o1	5.9%	-5.0	-6.0	4.8	-37.9*	0.4
